A number with no mark means an inactive call. Inconclusive results are not listed. The source made the active and inactive calls. Unless noted, the call rests on the fitted dose curve; in most records, active means well fitted curve in either direction with a large enough effect (not every such curve was filed as active); inconclusive means small, poorly fitted or top-dose-only effect, or another doubt; inactive means flat fitted curve, though single readings scatter. Bounds are passed on as bounds.

This note sets out measurements from PubChem BioAssay (NCATS).

Assay [1] in a line: Stat Signaling Pathway (AID 446).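 Further: ME-180 cervical cancer cells given 40 pM IL-6 alongside compound; SIE-controlled beta-lactamase reporter measured as 460/530 nm FRET emission ratio; on the % scale 0 is the no-effect control and ±100 the full control effect.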 The following applies: ME-180 SIE beta-lactamase reporter, IL-6 stimulated, 5 h; at 17.2 µM (top of the series) unless noted. Summed up:
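Emission at 460 and 530 nm (excitation 405 nm) reports SIE-controlled beta-lactamase in ME-180 cells. Cells received compound with 40 pM IL-6 for 5 hrs at 37 C; data scaled between 300 pM IL-6 and 125 nM JAK-inhibitor controls.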

The target in assay [2] is Glucocorticoid receptor (Homo sapiens) (UniProt P04150). Nature of the assay: GR-GFP Redistribution (AID 450;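 active means compounds whose dose series gives a full or clear partial fitted curve of increased nuclear translocation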; further: potency means the concentration at half of the fitted maximal effect).
Assay [3] is described as follows: qHTS Assay for Identification of Small Molecule Agonists for Hypoxia Response Element Signaling Pathway (AID 914; active means well fitted activation curve with a large enough effect in the signal ratio, with a control signal flat, not every such curve was filed as active; the % refers to the signal ratio; further: potency means the concentration at half of the fitted maximal effect). The following applies: ME-180 (cervical carcinoma) HRE-bla reporter, beta-lactamase ratio, CoCl2, 17 h; activation: active compounds read high. Summed up:
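qHTS titration; ME-180 HRE-bla cells; EC50 CoCl2 co-treatment, 17 h at 37 degrees Celsius; CCF4 dye, ex 405nm, em 460nm and 530nm; %Activity from ratio; AC50.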
Background: Quantitative high-throughput screening tests each substance at several concentrations.

Glucocorticoid receptor (Homo sapiens), sequence (P04150 whole entry, looked up): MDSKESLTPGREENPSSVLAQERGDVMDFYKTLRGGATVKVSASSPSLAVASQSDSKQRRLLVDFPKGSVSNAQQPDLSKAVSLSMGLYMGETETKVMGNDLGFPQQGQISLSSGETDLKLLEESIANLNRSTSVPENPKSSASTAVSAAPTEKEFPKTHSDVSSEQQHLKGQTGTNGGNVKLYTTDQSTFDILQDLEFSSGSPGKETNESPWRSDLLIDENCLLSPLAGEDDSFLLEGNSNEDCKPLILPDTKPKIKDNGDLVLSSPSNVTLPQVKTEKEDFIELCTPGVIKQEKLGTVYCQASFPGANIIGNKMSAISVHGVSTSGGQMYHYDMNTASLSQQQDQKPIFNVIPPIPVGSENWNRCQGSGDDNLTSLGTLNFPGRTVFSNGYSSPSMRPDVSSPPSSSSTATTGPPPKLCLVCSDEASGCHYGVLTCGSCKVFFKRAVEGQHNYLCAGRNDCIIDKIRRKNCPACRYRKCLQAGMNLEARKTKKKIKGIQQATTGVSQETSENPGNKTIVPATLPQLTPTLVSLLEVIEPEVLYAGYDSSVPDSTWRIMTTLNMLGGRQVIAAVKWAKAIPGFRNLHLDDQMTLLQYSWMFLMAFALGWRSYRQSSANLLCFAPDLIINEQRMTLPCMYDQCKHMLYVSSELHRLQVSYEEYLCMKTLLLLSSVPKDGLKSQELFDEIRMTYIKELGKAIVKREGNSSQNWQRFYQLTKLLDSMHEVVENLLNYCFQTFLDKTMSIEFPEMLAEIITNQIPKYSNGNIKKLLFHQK

For the molecule `CC(NC(=O)CSc1nc2c(cc1C#N)CN(C)CC2)c1ccccc1` (stereo not given), the activity, negative = inhibition in assay [1] was -4.3%. Further, the Potency in assay [2] was more than 20.6 µM.

Turning to `O=c1c2sc3nc(N4CCOCC4)c4c(c3c2ncn1Cc1ccco1)CCCC4`, the activity, negative = inhibition in assay [1] is -14.9%. The Potency in assay [2] was more than 20.6 µM.

With `COc1ccc(OC)c(NC(=O)CSC2=C(C#N)C(c3ccco3)C3=C(CCCC3=O)N2)c1` (stereo not given), the activity, negative = inhibition in assay [1] was -3.42%. The Potency in assay [2] is more than 20.6 µM.

`Fc1ccccc1-c1nc(N2CCCCC2)c2ccccc2n1`: the activity, negative = inhibition in assay [1] was -21.5%. The Potency in assay [2] was more than 20.6 µM.

In the case of `N#CC1=C(SCc2ccccc2)NC2=C(C(=O)CCC2)C1c1ccc2c(c1)OCO2` (stereo not given), the activity, negative = inhibition in assay [1] is -5.66%. For the same molecule, the Potency in assay [2] is more than 20.6 µM.

On to `COc1ccc(-c2oc3ncn4nc(COc5ccccc5)nc4c3c2-c2ccc(OC)cc2)cc1`, for which the activity, negative = inhibition in assay [1] was 4.11%. Moreover, in assay [2], the Potency was more than 20.6 µM.

For `CCCc1nn(C)c2c1C(c1cccnc1)C(C#N)=C(N)O2` (stereo not given), the activity, negative = inhibition in assay [1] was 4.95%. Moreover, in assay [2], the Potency is more than 20.6 µM.

Consider `Cc1cc(C)n(S(=O)(=O)/C=C/c2ccccc2)n1`, for which the activity, negative = inhibition in assay [1] was -7.25%. For the same molecule, the Potency in assay [2] is more than 20.6 µM.

Turning to `O=C(O)CCc1cc(I)c(Oc2ccc(O)c(I)c2)c(I)c1`, in assay [1], the activity, negative = inhibition was -5.45%. Further, the Potency in assay [2] was more than 20.6 µM.

For `CCN(CC)CCOC(=O)c1c(C)n(C)c2ccc(OC)cc12`, the activity, negative = inhibition in assay [1] was 11.9%. Moreover, in assay [2], the Potency was more than 20.6 µM.

With `COc1ccc(Nc2cc(C)nc(-n3nc(C)cc3C)n2)cc1`, the activity, negative = inhibition in assay [1] is -13%. In addition, in assay [2], the Potency is more than 20.6 µM.

Regarding `N#Cc1ccc(-c2ccco2)nc1SCC(=O)c1ccc(Cl)cc1`, in assay [1], the activity, negative = inhibition was -9.2%. Also, the Potency in assay [2] is more than 20.6 µM.

For `N#Cc1nc(-c2ccc(Cl)cc2)oc1N1CCCCC1`, in assay [1], the activity, negative = inhibition is 2.4%. The Potency in assay [2] was more than 20.6 µM.

Turning to `N#C/C(=N\O)c1nc(-c2ccccc2)cs1`, the activity, negative = inhibition in assay [1] is 9.7%. The Potency in assay [2] is more than 20.6 µM.

Take `CCOc1ccc(/C(O)=C2/C(=O)C(=O)N(c3cc(C)on3)C2c2ccc(C(=O)OC)cc2)cc1` (stereo not given): the activity, negative = inhibition in assay [1] is -18.4%. The Potency in assay [2] was more than 20.6 µM.

Consider `CN(C)c1nc(OCCNC(=O)Nc2ccccc2)nc(N(C)C)n1`, for which, in assay [1], the activity, negative = inhibition was -7.19%. Moreover, the Potency in assay [2] is more than 20.6 µM.

With `C=CCc1cccc(CNc2nc3ccccc3n2C(C)C)c1O`, the activity, negative = inhibition in assay [1] is -22.2%. In addition, the Potency in assay [2] is more than 20.6 µM.

As for `CCN(CC)c1ccc2c(C)c(-c3ccc(N)cc3)c(=O)oc2c1`, the activity, negative = inhibition in assay [1] was 14.8%. Also, in assay [2], the Potency is more than 20.6 µM.

As for `COC(=O)c1[nH]c2cc(OC)ccc2c1NC(=O)CN1CCN(c2cccc(C)c2)C(C)C1` (stereo not given), the activity, negative = inhibition in assay [1] was -21.4%. Besides, the Potency in assay [2] is more than 20.6 µM.

Take `CCOC(=O)C1CCN(c2nc3ccccc3nc2C(C#N)C(=O)NCCc2ccccc2)CC1` (stereo not given): the activity, negative = inhibition in assay [1] was -24.6%. Besides, the Potency in assay [2] was more than 20.6 µM.

On to `COc1ccc(C(=O)C(CN2CCCC2)c2ccccc2)cc1` (stereo not given), for which, in assay [1], the activity, negative = inhibition is -8.3%. Also, in assay [2], the Potency was more than 20.6 µM.

For the molecule `Cn1c(NCC(O)c2ccccc2)nc2c1c(=O)n(Cc1ccc(Cl)cc1)c(=O)n2C` (stereo not given), in assay [1], the activity, negative = inhibition was -24.9%. Also, in assay [2], the Potency was more than 20.6 µM.

Consider `Nc1c2c(nc3ccccc13)N(c1ccccc1)CC2`, for which, in assay [1], the activity, negative = inhibition was 9.15%. Besides, the Potency in assay [2] is more than 20.6 µM.

For `Cc1c(C)c2cc(Cl)c(O)c(CN3CCN(C)CC3)c2oc1=O`, in assay [1], the activity, negative = inhibition was 11.1%. Moreover, the Potency is more than 20.6 µM in assay [2] and 7.94 µM (active) in assay [3].

For `CN(CCCCCNC(=O)/C=N/O)Cc1ccccc1`, the activity, negative = inhibition in assay [1] was 9.45%. For the same molecule, the Potency in assay [2] is more than 20.6 µM.

For the molecule `Cc1coc2c(O)cc3c(c12)OC1(N2CCCCC2)C(=O)NCCCC31` (stereo not given), in assay [1], the activity, negative = inhibition is -21.8%. For the same molecule, the Potency in assay [2] was more than 20.6 µM.

Take `CCOC(=O)c1c(C)n(C)c2ccc(O)c(CN3CCCCC3)c12`: the activity, negative = inhibition in assay [1] was 18.3%. Besides, in assay [2], the Potency was more than 20.6 µM.
